# Experimental data from PubChem BioAssay (Tox21).
# Results filed as inconclusive are left out. Where a call stands in place of a potency, no number is given. Calls of active or inactive are those of the source. Unless noted, the call rests on the fitted dose curve; in most records, active means well fitted curve in the direction sought with a large enough effect in the repeat runs; inconclusive means weak or mixed curves; inactive means no such curve, though single readings can be large; an effect the other way counts as inactive or inconclusive.
# Biological target: Androgen receptor (Homo sapiens) (UniProt P10275)
# Assay: qHTS assay to identify small molecule antagonists of the androgen receptor (AR) signaling pathway (AID 743035; active means well fitted inhibition curve with a large enough effect in the signal ratio in the repeat runs, not every such curve was filed as active; the % refers to the signal ratio)
# Conditions: HEK293 AR-UAS-bla, R1881-stimulated, beta-lactamase FRET, 16 h; series mostly up to 58.5 µM
# Procedure, shortened: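 Beta-lactamase FRET read (2 h RT incubation with LiveBLAzer B/G) following 16 h of compound plus R1881 treatment of AR-UAS-bla HEK293 cells, which had been pre-incubated 4 h at 37C.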
# Sequence of Androgen receptor (Homo sapiens) (P10275 whole entry, looked up): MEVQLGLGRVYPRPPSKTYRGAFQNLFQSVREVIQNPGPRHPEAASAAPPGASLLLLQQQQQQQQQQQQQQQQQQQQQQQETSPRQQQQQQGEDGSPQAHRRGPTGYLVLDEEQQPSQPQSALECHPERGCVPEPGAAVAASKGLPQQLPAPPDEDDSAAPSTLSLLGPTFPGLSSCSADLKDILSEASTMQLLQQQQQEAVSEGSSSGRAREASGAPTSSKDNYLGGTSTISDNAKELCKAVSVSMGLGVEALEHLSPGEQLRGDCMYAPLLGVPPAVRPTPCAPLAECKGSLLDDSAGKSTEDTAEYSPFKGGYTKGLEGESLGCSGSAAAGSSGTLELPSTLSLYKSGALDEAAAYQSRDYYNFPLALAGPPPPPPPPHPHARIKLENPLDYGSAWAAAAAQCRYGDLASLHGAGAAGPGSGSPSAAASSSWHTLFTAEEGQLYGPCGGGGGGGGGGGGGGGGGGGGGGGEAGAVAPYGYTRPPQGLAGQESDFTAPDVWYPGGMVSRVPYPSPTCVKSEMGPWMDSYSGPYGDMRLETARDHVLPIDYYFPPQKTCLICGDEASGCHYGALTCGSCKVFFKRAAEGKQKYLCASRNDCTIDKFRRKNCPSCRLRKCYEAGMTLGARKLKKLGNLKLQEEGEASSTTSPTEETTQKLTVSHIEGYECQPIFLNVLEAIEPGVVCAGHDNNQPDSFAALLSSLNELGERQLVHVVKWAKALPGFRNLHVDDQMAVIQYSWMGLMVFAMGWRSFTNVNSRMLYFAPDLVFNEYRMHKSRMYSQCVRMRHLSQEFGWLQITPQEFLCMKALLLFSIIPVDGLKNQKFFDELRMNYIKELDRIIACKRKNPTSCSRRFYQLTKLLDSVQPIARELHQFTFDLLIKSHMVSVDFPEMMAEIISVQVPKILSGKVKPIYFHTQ
row,SMILES,Potency
1,C1COCCO1,inactive
2,CCCOCC(C)OCC(C)O (centres undefined),inactive
3,CCN1CCN(c2cc3c(cc2F)c(=O)c(C(=O)O)cn3C2CC2)CC1,inactive

# Biological target: Androgen receptor (Homo sapiens) (UniProt P10275)
# Assay: qHTS assay to identify small molecule agonists of the androgen receptor (AR) signaling pathway using the MDA cell line (AID 743040; further: nearly all actives have a fitted effect of over 20% in size)
# Conditions: MDA-kb2 AR-luc cells, MMTV luciferase, 16 h; series mostly up to 70.3 µM
# Procedure, shortened: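 Luminescence from ONE-Glo, read after 30 min at room temperature, reflects MMTV-driven luciferase in MDA-kb2 cells (AR- and GR-responsive). Treatment lasted 16 h at 37C, 0% CO2.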
row,SMILES,Potency
1,C1COCCO1,inactive
2,CCCOCC(C)OCC(C)O (centres undefined),inactive
3,CCN1CCN(c2cc3c(cc2F)c(=O)c(C(=O)O)cn3C2CC2)CC1,inactive

# System: not listed separately
# Assay: qHTS assay to identify small molecule antagonists of the androgen receptor (AR) signaling pathway using the MDA cell line - cell viability counter screen (AID 743041; further: nearly all actives have a fitted effect of over 45% in size)
# Conditions: MDA-kb2 viability, CellTiter-Fluor, 16 h, cells co-treated with R1881 androgen agonist; series mostly up to 70.3 µM
# Procedure, shortened: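 Viability counter screen run alongside the AR antagonist reporter: cells seeded 5 h before compound, R1881 added, 16 h incubation at 37C without CO2, fluorescent CellTiter-Fluor signal quantified.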
row,SMILES,Potency
1,COC(=O)[C@H]1[C@H]2C[C@@H]3c4[nH]c5cc(OC)ccc5c4CCN3C[C@H]2C[C@@H](OC(=O)COc2ccc(OC)cc2)[C@@H]1OC,inactive
2,Nc1ccc2cc(S(=O)(=O)O)ccc2c1,inactive
3,C=CCSCC1Nc2cc(Cl)c(S(N)(=O)=O)cc2S(=O)(=O)N1 (centres undefined),inactive
4,O=C1C(CCS(=O)c2ccccc2)C(=O)N(c2ccccc2)N1c1ccccc1 (centres undefined),inactive
5,CC(C)=CC(=O)O,inactive
6,CCN(CC)C(=O)c1ccc(O)c(OC)c1,inactive
7,NCCNC(=O)c1ccc(Cl)cn1,inactive
8,Cc1cc(C)cc(OCC2CNC(=O)O2)c1 (centres undefined),inactive
9,C1COCCO1,inactive
10,O=C1OC(=O)c2cc([N+](=O)[O-])ccc21,inactive
11,C=C(C)C1CC=C(C)C(O)C1 (centres undefined),inactive
12,C[C@H]1O[C@@H](n2cc(F)c(=O)[nH]c2=O)[C@H](O)[C@@H]1O,inactive
13,C#CC(C)(O)CC(C)C (centres undefined),inactive
14,CC(=O)NC(Cc1ccccc1)C(=O)O (centres undefined),inactive
15,CN(C)N=Nc1ccccc1,inactive
16,NCCN1CCNC1=O,inactive
17,CCCOCC(C)OCC(C)O (centres undefined),inactive
18,NS(=O)(=O)c1cc2c(cc1Cl)NC(CSCc1ccccc1)=NS2(=O)=O,inactive

row,SMILES,Potency
1,CCCCCCCCCCCCCCC,inactive
2,CC(C)(C)N(CCO)CCO,inactive
3,N#CCN(CC#N)CCN(CC#N)CC#N,inactive
4,NC(=O)Nc1nc2ccccc2[nH]1,inactive
5,CCCCOCC(C)OCC(C)O (centres undefined),inactive
6,CSc1ccc(C=O)cc1,inactive
7,CCCOc1ccccc1-c1nc2n[nH]nc2c(=O)[nH]1,inactive
8,OC[C@H]1O[C@@H]2O[C@H]3[C@H](O)[C@@H](O)[C@@H](O[C@H]4[C@H](O)[C@@H](O)[C@@H](O[C@H]5[C@H](O)[C@@H](O)[C@@H](O[C@H]6[C@H](O)[C@@H](O)[C@@H](O[C@H]7[C@H](O)[C@@H](O)[C@@H](O[C@H]8[C@H](O)[C@@H](O)[C@@H](O[C@H]9[C@H](O)[C@@H](O)[C@@H](O[C@H]1[C@H](O)[C@H]2O)O[C@@H]9CO)O[C@@H]8CO)O[C@@H]7CO)O[C@@H]6CO)O[C@@H]5CO)O[C@@H]4CO)O[C@@H]3CO,inactive
9,CC(C)(C)C(=O)/C=C/c1ccc(Cl)cc1,inactive
10,CCN1CCN(c2cc3c(cc2F)c(=O)c(C(=O)O)cn3C2CC2)CC1,inactive
11,Cc1ccccc1C(=O)O,inactive
12,COC[C@H](c1ccc(C(F)(F)F)cc1)N1CCN(C2(C)CCN(C(=O)c3c(C)ncnc3C)CC2)C[C@H]1C,inactive
13,Fc1ccccc1-c1ccccc1,inactive
14,NC(=O)c1c(Cl)cccc1Cl,inactive
15,CC1=CC(C)C(C=O)C(C)C1 (centres undefined),inactive
16,C(=C(c1ccccc1)c1ccccc1)c1ccccc1,inactive
17,CC/C=C\CCCCO,inactive

# Biological target: Androgen receptor (Homo sapiens) (UniProt P10275)
# Assay: qHTS assay to identify small molecule antagonists of the androgen receptor (AR) signaling pathway using the MDA cell line (AID 743042; further: nearly all actives have a fitted effect of over 55% in size)
# Conditions: MDA-kb2 AR-luc, MMTV luciferase, R1881 antagonist, 16 h; series mostly up to 70.3 µM
# Procedure, shortened: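 MDA-kb2 cells (human breast carcinoma, stably carrying an MMTV-luciferase reporter responsive to AR and GR) were plated at 3,000 cells/well and preincubated 5 hr at 37C, then given compound plus R1881 agonist for 16 h. ONE-Glo luminescence was read.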
row,SMILES,outcome
1,C1COCCO1,inactive
2,CCCOCC(C)OCC(C)O (centres undefined),inactive
3,CCN1CCN(c2cc3c(cc2F)c(=O)c(C(=O)O)cn3C2CC2)CC1,inactive
